Compounds without any hit were thinned out: in the full panel of roughly 83,000, 20% have a hit.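 Single-concentration screen, 48 h exposure, 96-well plates. Endpoint: percent growth. Below 10 = active.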 Values without a mark were called inactive. Activity calls are given as the source filed them.
Legend:
Experiment in all cases: NCI-60 one-dose screen, 48 h (100 = growth as untreated, 0 = no growth, -100 = all killed)
Details in all cases: 10 µM unless noted
SR leukemia = tested on: SR leukemia
RPMI-8226 leukemia = tested on: RPMI-8226 leukemia
OVCAR-8 ovarian = tested on: OVCAR-8 ovarian
OVCAR-5 ovarian = tested on: OVCAR-5 ovarian
OVCAR-4 ovarian = tested on: OVCAR-4 ovarian
SK-OV-3 ovarian = tested on: SK-OV-3 ovarian
IGROV1 ovarian = tested on: IGROV1 ovarian
OVCAR-3 ovarian = tested on: OVCAR-3 ovarian
HS 578T breast = tested on: HS 578T breast
NCI/ADR-RES ovarian = tested on: NCI/ADR-RES ovarian

| SMILES | growth (SR leukemia) | growth (RPMI-8226 leukemia) | growth (OVCAR-8 ovarian) | growth (OVCAR-5 ovarian) | growth (OVCAR-4 ovarian) | growth (SK-OV-3 ovarian) | growth (IGROV1 ovarian) | growth (OVCAR-3 ovarian) | growth (HS 578T breast) | growth (NCI/ADR-RES ovarian) |
| --- | --- | --- | --- | --- | --- | --- | --- | --- | --- | --- |
| Cc1ccc2nc(SCn3nnc4ccccc4c3=O)[nH]c2c1 | 112% | 94.4% | 109% | 89.5% | 78.4% | 103% | 83.7% | 104% | 107% | 88.8% |
| O=C(Nc1cccc(Cl)c1)c1cc([N+](=O)[O-])ccc1O | 57% | 25.4% | 69.3% | 68.8% | 46.1% | 59.8% | 62.5% | 42% | 41.9% | 56% |
| CN(C)CCCNC(=O)C(c1ccccc1)c1ccccc1 | 105% | 101% | 102% | 111% | 118% | 112% | 117% | 113% | 110% | 97.7% |
| NS(=O)(=O)c1ccc(NCC(=O)Nc2ccc(-c3nc4ccccc4s3)cc2)cc1 | 16% | 36.7% | 82.7% | 106% | 67.2% | 106% | 59% | 34.3% | 98.3% | 94% |
| CN(C)C/C=C/C(=O)Nc1cc2c(Nc3cccc(Cl)c3F)ncnc2cc1OCCOC(F)F | 51.6% | 58.6% | 34.7% | 29.7% | 27.9% | -0.955% (active) | -21.7% (active) | 23.9% | 11.2% | 32.9% |
| CC(C)(C)OC(=O)N[C@@H](Cc1ccccc1)C(=O)N(Cc1ccccc1)C1(C(=O)NCc2ccccc2)CCN(Cc2ccccc2)CC1 | -0.167% (active) | 22.8% | 22.6% | 31.1% | 24.2% | 69.9% | 59.1% | 48.5% | 71.5% | 12.1% |
| FC(F)(F)c1cccc(-n2nnc3cnc(Nc4ccc(N5CCCCC5)cc4)nc32)c1 | 29.2% | 90.9% | 37.5% | 74.3% | -9.56% (active) | 80.2% | 88.8% | 82.4% | 76.5% | 76.9% |
| Clc1nc(Cl)c2ncn(C/C=C/Cn3cnc4c(Cl)nc(Cl)nc43)c2n1 | -14.2% (active) | -17.3% (active) | 7.73% (active) | 112% | 94.6% | 103% | 17.7% | 60.5% | 46.3% | 99% |
| COc1cc2c(cc1OCCCCn1c(-c3cc(=O)c4ccccc4o3)nc3ccccc31)N=C[C@@H]1CCCN1C2=O | 39.8% | 67.7% | 106% | 111% | 108% | 109% | -16.3% (active) | 111% | 116% | 110% |
| COc1ncc(-c2ccc3ncnc(Nc4cccc(Cl)c4)c3c2)cc1N(S(C)(=O)=O)S(C)(=O)=O | 92.6% | 55.8% | 73.8% | 43.2% | 77.3% | 52.2% | -28.6% (active) | 54.9% | 49.7% | 72.7% |
| COc1ccc(-c2nnc(COc3ccc(NS(=O)(=O)c4ccc(OC)cc4)cc3F)o2)cc1 | 50.6% | 43.4% | 82.5% | 94.2% | 57.3% | 83.9% | 84.5% | 76.7% | 88.2% | 55.3% |
| COc1ccccc1OCC(=O)Nc1sc2c(c1C(N)=O)CCC2 | 65.2% | 66.2% | 76.9% | 107% | 83.2% | 69.9% | -10.4% (active) | 92.1% | 55.5% | 79.1% |
| CCCC1OC(c2ccc(C(C)C)cc2)OCC1CC (stereo not given) | 91.7% | 104% | 96.7% | 101% | 112% | 85.5% | 112% | 107% | 99.6% | 105% |
| C=C1C(=O)O[C@H]2[C@H]1CC/C(Cn1cc(-c3ccccc3C(F)(F)F)nn1)=C\CC[C@@]1(C)O[C@@H]21 | 2.59% (active) | -29.4% (active) | -27.1% (active) | -18.6% (active) | -19% (active) | 79.1% | -21.4% (active) | -93.8% (active) | 39.1% | 19.6% |
| COc1ccc(C2CC(c3cccs3)=NN2c2ccc(S(=O)(=O)NC(=O)NCc3cccc(OC)c3)cc2)cc1 (stereo not given) | 75.8% | 95.3% | 107% | 113% | 103% | 82.6% | 108% | 106% | 97.5% | 103% |
| O=c1oc2c([nH]c3ccc4ccccc4c32)c2ccccc12 | 102% | 103% | 104% | 112% | 109% | 107% | 118% | 109% | 104% | 104% |
| Cn1c(C(N)=O)cc2c1-c1nc(NC3CCCCC3)ncc1CCC2 | 92.5% | 93.5% | 88.1% | 64.6% | 93.4% | 91.3% | 113% | 97.1% | 58.5% | 91.5% |
| COc1cc(OC)c(C(=O)/C=C/c2ccc(C#N)cc2)c(OC)c1 | 6.75% (active) | 4.28% (active) | 11.7% | 41.8% | 32.8% | 17.2% | 14% | 8.04% (active) | 32% | 24.1% |
| COc1cc(-c2csc(NC(=O)Nc3ccc(Cl)cc3Cl)n2)cc(OC)c1OC | 23.1% | 30% | 45.4% | 75.8% | 55.5% | 55.5% | 51.7% | 20.5% | 34.5% | 9.75% (active) |
| CC[C@H](C)[C@@H]1NC(=O)[C@H]([C@@H](C)O)NC(=O)C(Cc2ccccc2)NC(=O)[C@@H]2CCCN2C(=O)C(C(C)C)NC(=O)C(Cc2ccccc2)NC(=O)CNC(=O)[C@@H]2CCCN2C1=O (stereo not given in full) | 20.1% | 7.56% (active) | 68.3% | 89.9% | 60% | 78.4% | 63.6% | 57.6% | 59.2% | 64.5% |
| CCn1cc(C2NC(=O)c3cc(F)ccc3N2)c2cccc(Cl)c21 (stereo not given) | -10.1% (active) | 9.88% (active) | -35.9% (active) | 36% | 39.4% | 27.7% | 18.2% | 6.84% (active) | 12.4% | 1.68% (active) |
| CCSc1nnc(NC(=O)Cc2ccc(Cl)cc2)s1 | 103% | 116% | 113% | 97.1% | 107% | 106% | -24.9% (active) | 106% | 110% | 104% |
| CCn1c(=O)c2c(=O)c3c4c(oc3oc2c2ccccc21)C(=O)c1ccccc1C4=O | 80.8% | 33.5% | 10.2% | 118% | -99.5% (active) | 102% | 68.3% | -16.3% (active) | 93.7% | 45.8% |
| COc1ccc(C2CC(c3cccs3)=NN2c2ccc(S(=O)(=O)NC(=O)Nc3ccc(C)cc3)cc2)cc1 (stereo not given) | 84.7% | 83.4% | 99.8% | 115% | 106% | 78.3% | 108% | 98.2% | 96% | 103% |
| COc1ccc(/C=C/C(=O)c2cccc(B(O)O)c2)cc1O | 6.45% (active) | 5.96% (active) | 60.1% | 88.4% | 73.9% | 58.1% | 18.2% | -6.95% (active) | 32.9% | 48.9% |
| Cc1ccc(S(=O)(=O)NCCCNc2nccc(-c3c(-c4ccccc4)nc4sccn34)n2)cc1 | 33.9% | 25.6% | 37.9% | 117% | 48.4% | 57.9% | 35.7% | 38% | 74.9% | 49% |
| Cc1ccc(S(=O)(=O)OCC(=O)Nc2ccc(C(=O)O)c(O)c2)cc1 | 45.7% | 92% | 97.7% | 102% | 86.9% | 127% | -17.7% (active) | 118% | 118% | 88% |

— PubChem BioAssay (NCI)
